Assay results published in PubChem BioAssay (Tox21).
Values joined by “and” are separate entries in the source; they are usually repeats but may differ in a detail not shown here. Equal values may be shown once. Records with an inconclusive call do not appear. Entries that show only a call come without a potency. Some structures have more than one record in an assay (separate samples or runs), and their calls can disagree. Active and inactive are the calls of the source. Unless noted, calls come from the whole dose curve; as a rule, active = well fitted curve in the direction sought with a large enough effect in the repeat runs; inconclusive = weak or mixed curves; inactive = no such curve, though single readings can be large; an effect the other way counts as inactive or inconclusive.

What was measured:
[1] = Caspase-3/7 induction in HepG2 cells by small molecules, qHTS cell viability counter screen (AID 1346981); note: nearly all actives have a fitted effect of over 30% in size; note: potency is the fitted concentration of half-maximal effect
In short: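 After a 5-hr attachment period at 37 C and 5% CO2, wild-type HepG2 cells received compounds in DMSO. Sixteen hours later CellTiter-Fluor was dispensed and the fluorescent signal quantified after a further hour.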

[2] = molecular target: Nuclear receptor subfamily 1 group I member 2 (Homo sapiens) (UniProt O75469); assay: Human pregnane X receptor (PXR) small molecule agonists, qHTS assay (AID 1346982); note: nearly all actives have a fitted effect of over 35% in size; note: potency is the fitted concentration of half-maximal effect
In short: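 Tox21 qHTS; PXR-Luc HepG2; compounds pinned from DMSO; 24 hr, 37 C; ONE-Glo luciferase detection, 30 min room temperature.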

[3] = molecular target: Acetylcholinesterase (Homo sapiens) (UniProt P22303); assay: Acetylcholinesterase (AChE) small molecule antagonists: colormetric cell-based qHTS assay (AID 1347395; calls by dose curve; note: nearly all actives have a fitted effect of over 30% in size; note: potency is the fitted concentration of half-maximal effect)
In short: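 SH-SY5Y cells attached overnight, exposed to compound 30 min at 37 C, then given DTNB/acetylthiocholine; after 90 min at 37 C, colorimetric thiocholine read gives cellular AChE activity.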

[4] = molecular target: Acetylcholinesterase (Homo sapiens) (UniProt P22303); assay: Acetylcholinesterase (AChE) small molecule antagonists: enzyme-based qHTS assay (AID 1347397; calls by dose curve; note: nearly all actives have a fitted effect of over 55% in size; note: potency is the fitted concentration of half-maximal effect); conditions: Potency: AChE enzyme activity inhibition
In short: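 Colorimetric DTNB read-out of thiocholine released from acetylthiocholine by recombinant human AChE (50 mU/mL as dispensed). Compounds were preincubated 30 min at RT before substrate/DTNB addition, with a 10 min RT reaction.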

[5] = molecular target: Acetylcholinesterase (Homo sapiens) (UniProt P22303); assay: Acetylcholinesterase (AChE) small molecule antagonists: fluorescence cell-based qHTS assay (AID 1347398; calls by dose curve; note: nearly all actives have a fitted effect of over 50% in size; note: potency is the fitted concentration of half-maximal effect); conditions: Potency: AChE activity
In short: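 SH-SY5Y, 2,000 cells/well, attached overnight; cmpd 30 min 37 C; acetylthiocholine/Thiolite Green cocktail 40 min RT; fluorescence Ex/Em 490/520 nm.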

[6] = molecular target: Acetylcholinesterase (Homo sapiens) (UniProt P22303); assay: Acetylcholinesterase (AChE) small molecule antagonists: enzyme-based qHTS assay with human liver microsomes (AID 1347399; calls by dose curve; note: nearly all actives have a fitted effect of over 60% in size; note: potency is the fitted concentration of half-maximal effect); conditions: Potency: qHTS inhibition
In short: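 Recombinant human AChE (50 mU/mL in the enzyme mix) and human liver microsomes (0.25 mg/mL final) were preincubated with compound and NADPH (0.25 mg/mL final) for 30 min at 37 C. Acetylthiocholine/DTNB was then added; thiocholine was read colorimetrically after 10 min at room temperature.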

[7] = molecular target: Cytochrome P450 2D6 (Homo sapiens) (UniProt P10635); assay: Cytochrome P450 Family 2 Subfamily D Member 6 (CYP2D6) small molecule antagonists: luciferase reporter qHTS assay (AID 1671196); note: nearly all actives have a fitted effect of over 50% in size; note: potency is the fitted concentration of half-maximal effect
In short: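 Room-temperature luminescent CYP2D6 activity assay: compound preincubated 10 min with enzyme–substrate mix, NADPH-initiated reaction 1 h, detection reagent 20 min before reading.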

[8] = molecular target: Cytochrome P450 2C19 (Homo sapiens) (UniProt P33261); assay: Cytochrome P450 Family 2 Subfamily C Member 19 (CYP2C19) small molecule antagonists: luciferase reporter qHTS assay (AID 1671197); note: nearly all actives have a fitted effect of over 65% in size; note: potency is the fitted concentration of half-maximal effect
In short: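 Compounds were tested on CYP2C19 activity via proluciferin conversion to luciferin. The 37C, 1 h reaction followed NADPH addition; detection reagent stopped it.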

[9] = molecular target: Cytochrome P450 2C9 (Homo sapiens) (UniProt P11712); assay: Cytochrome P450 Family 2 Subfamily C Member 9 (CYP2C9) small molecule antagonists: luciferase reporter qHTS assay (AID 1671198); note: nearly all actives have a fitted effect of over 50% in size; note: potency is the fitted concentration of half-maximal effect
In short: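 P450-Glo proluciferin substrate with CYP2C9 enzyme; 10 min RT preincubation, then NADPH regeneration 1 h at 37C; luciferin detection reagent 20 min RT, luminescence in relative luminescence units.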

[10] = molecular target: Cytochrome P450 1A2 (Homo sapiens) (UniProt P05177); assay: Cytochrome P450 Family 1 Subfamily A Member 2 (CYP1A2) small molecule antagonists: luciferase reporter qHTS assay (AID 1671199); note: nearly all actives have a fitted effect of over 50% in size; note: potency is the fitted concentration of half-maximal effect
In short: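 Room-temperature CYP1A2 reaction with proluciferin substrate: compounds added from DMSO, 10 min preincubation, NADPH regeneration for 1 h. Luciferin detection reagent then added; luminescence recorded as RLU.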

[11] = molecular target: Voltage-gated inwardly rectifying potassium channel KCNH2 (Homo sapiens) (UniProt Q12809); assay: Human Ether-a-go-go-Related Gene (hERG) channel small molecule antagonists: fluorescence cell-based qHTS assay (AID 1671200)
In short: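 hERG-U2OS cells plated overnight at 37 C, loaded with FluxOR II dye 1 h at RT in dark; after 10 min, thallium stimulus added. Fluorescence (480/540 nm) read kinetically for 2 min at 1 s intervals.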

[12] = molecular target: Cytochrome P450 3A4 (Homo sapiens) (UniProt P08684); assay: Cytochrome P450 Family 3 Subfamily A Member 4 (CYP3A4) small molecule antagonists: luciferase reporter qHTS assay (AID 1671201); note: nearly all actives have a fitted effect of over 50% in size; note: potency is the fitted concentration of half-maximal effect
In short: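 P450-Glo CYP3A4 luminescent assay: compounds preincubated 10 min at room temperature with enzyme and proluciferin substrate, NADPH regeneration added, 1 h room-temperature reaction, stopped with luciferin detection reagent; luminescence read after 20 min. Ketoconazole positive control.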

[13] = molecular target: Nuclear receptor subfamily 1 group I member 2 (Rattus norvegicus) (UniProt Q9R1A7); assay: Rat pregnane X receptor (rPXR) activation by small molecules, qHTS assay (AID 1346983); conditions: rPXR luciferase reporter cells, One-Glo luminescence, 24 h; stronger effect = higher value; note: nearly all actives have a fitted effect of over 20% in size
In short: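 Cell-based rPXR activation assay: rPXR cells, 2,000 per well, rested 5hr at 37 C, then exposed to compounds in DMSO for 24 hr at 37 C. Luciferase activity read by One-Glo luminescence after 30 min at room temperature.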

[14] = molecular target: Nuclear receptor subfamily 1 group I member 2 (Homo sapiens) (UniProt O75469); assay: CYP3A4 induction through human pregnane X receptor (PXR) by small molecules, qHTS assay (AID 1346984); note: nearly all actives have a fitted effect of over 40% in size
In short: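 Cells (DPX-2; HepG2 with PXR element plus CYP3A4-promoter luciferase) settled 5hr, then were treated 24hr at 37C. A 3hr, 3uM-final Luciferin-IPA step preceded luminescence measurement with One-Glo.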

[15] = molecular target: Nuclear receptor subfamily 1 group I member 2 (Homo sapiens) (UniProt O75469); assay: Human pregnane X receptor (PXR) activation by small molecules, qHTS assay (AID 1346985); note: nearly all actives have a fitted effect of over 40% in size
In short: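 DPX-2 cells (HepG2 co-transfected with a PXR response element and a CYP3A4-promoter luciferase construct) were seeded at 2,000 per well, rested 5 hr at 37C, then exposed to DMSO-dissolved compounds for 24 hr. Activation was read as luciferase luminescence.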

Sequence of Cytochrome P450 2D6 (Homo sapiens) (P10635 whole entry, looked up): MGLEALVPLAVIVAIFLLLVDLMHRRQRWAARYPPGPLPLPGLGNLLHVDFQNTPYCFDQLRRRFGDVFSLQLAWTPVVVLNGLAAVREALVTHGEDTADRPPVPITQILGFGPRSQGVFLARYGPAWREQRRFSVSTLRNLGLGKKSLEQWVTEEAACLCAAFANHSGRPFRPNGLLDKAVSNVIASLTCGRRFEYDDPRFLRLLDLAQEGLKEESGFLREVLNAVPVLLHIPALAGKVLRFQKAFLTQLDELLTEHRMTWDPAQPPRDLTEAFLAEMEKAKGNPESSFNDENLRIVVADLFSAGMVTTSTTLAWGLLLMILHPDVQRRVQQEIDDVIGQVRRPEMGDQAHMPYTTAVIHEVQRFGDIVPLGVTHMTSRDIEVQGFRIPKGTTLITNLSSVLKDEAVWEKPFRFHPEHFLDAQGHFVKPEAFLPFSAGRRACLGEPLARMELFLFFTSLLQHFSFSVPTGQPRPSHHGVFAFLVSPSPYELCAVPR
Sequence of Voltage-gated inwardly rectifying potassium channel KCNH2 (Homo sapiens) (Q12809 whole entry, looked up): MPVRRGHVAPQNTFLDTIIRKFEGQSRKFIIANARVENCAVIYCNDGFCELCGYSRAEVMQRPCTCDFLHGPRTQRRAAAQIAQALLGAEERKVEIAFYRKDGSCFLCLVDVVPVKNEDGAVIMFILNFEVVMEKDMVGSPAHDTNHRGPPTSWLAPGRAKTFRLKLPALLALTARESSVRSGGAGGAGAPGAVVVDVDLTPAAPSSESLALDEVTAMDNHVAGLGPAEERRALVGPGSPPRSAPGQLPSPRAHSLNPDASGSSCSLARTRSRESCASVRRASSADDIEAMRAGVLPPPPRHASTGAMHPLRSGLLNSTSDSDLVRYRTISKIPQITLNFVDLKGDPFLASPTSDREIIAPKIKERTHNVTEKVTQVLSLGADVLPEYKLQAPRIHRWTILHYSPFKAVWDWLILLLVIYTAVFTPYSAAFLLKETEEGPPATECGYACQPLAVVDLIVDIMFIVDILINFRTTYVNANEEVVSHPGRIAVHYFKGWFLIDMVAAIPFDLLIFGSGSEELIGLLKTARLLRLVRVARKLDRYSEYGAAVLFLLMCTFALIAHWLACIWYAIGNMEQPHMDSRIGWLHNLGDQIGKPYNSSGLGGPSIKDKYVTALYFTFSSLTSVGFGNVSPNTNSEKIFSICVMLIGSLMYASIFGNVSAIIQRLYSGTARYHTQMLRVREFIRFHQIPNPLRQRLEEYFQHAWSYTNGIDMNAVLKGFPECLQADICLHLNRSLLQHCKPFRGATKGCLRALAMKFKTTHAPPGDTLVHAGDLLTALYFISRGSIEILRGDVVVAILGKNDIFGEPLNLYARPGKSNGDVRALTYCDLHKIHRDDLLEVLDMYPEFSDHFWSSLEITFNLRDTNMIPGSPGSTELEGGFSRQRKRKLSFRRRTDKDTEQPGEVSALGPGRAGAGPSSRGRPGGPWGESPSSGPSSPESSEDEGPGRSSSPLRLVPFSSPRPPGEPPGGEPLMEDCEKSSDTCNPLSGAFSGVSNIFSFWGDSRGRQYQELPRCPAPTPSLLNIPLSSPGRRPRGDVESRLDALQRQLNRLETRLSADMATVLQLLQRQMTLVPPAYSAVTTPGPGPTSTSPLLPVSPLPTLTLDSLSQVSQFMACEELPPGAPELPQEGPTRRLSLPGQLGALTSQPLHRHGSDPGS
Sequence of Cytochrome P450 3A4 (Homo sapiens) (P08684 whole entry, looked up): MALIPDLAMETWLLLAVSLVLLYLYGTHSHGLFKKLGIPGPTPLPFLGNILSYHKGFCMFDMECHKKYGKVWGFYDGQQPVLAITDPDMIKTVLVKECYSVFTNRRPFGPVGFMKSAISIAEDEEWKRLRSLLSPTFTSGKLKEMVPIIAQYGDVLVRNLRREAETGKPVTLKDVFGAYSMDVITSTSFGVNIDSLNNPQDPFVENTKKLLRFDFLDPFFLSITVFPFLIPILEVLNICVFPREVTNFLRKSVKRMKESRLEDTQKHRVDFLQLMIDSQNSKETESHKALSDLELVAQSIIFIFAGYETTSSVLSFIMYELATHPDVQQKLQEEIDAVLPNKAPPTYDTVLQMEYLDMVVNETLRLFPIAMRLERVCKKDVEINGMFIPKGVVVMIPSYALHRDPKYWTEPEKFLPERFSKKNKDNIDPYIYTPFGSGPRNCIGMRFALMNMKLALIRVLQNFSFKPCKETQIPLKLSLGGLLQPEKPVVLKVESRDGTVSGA
Sequence of Cytochrome P450 1A2 (Homo sapiens) (P05177 whole entry, looked up): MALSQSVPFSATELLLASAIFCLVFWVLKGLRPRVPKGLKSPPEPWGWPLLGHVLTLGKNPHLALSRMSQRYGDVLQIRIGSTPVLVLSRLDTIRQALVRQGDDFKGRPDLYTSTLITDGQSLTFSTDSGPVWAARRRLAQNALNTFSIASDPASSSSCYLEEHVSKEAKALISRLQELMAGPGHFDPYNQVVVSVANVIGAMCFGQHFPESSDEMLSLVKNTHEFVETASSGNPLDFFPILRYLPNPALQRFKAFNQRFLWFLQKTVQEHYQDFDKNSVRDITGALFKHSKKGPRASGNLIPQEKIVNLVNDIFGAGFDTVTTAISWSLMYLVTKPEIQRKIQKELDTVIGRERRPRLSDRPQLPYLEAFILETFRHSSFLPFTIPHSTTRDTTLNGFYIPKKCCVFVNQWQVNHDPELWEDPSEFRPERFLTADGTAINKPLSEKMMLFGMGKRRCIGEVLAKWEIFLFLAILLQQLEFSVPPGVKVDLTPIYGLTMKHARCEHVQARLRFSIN
Sequence of Cytochrome P450 2C9 (Homo sapiens) (P11712 whole entry, looked up): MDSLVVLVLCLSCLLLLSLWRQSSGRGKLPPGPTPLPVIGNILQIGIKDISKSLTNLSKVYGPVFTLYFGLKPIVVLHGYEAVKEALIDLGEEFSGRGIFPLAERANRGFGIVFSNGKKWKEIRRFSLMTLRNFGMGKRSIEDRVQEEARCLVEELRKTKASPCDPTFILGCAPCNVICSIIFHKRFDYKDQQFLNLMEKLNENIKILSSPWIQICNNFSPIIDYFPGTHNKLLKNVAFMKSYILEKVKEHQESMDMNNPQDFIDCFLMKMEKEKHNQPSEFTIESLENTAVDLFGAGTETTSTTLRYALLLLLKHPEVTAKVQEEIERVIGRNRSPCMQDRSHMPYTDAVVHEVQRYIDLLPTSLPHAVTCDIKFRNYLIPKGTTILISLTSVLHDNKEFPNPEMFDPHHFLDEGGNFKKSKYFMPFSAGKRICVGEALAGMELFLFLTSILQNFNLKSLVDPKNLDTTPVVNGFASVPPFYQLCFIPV
Sequence of Nuclear receptor subfamily 1 group I member 2 (Rattus norvegicus) (Q9R1A7 whole entry, looked up): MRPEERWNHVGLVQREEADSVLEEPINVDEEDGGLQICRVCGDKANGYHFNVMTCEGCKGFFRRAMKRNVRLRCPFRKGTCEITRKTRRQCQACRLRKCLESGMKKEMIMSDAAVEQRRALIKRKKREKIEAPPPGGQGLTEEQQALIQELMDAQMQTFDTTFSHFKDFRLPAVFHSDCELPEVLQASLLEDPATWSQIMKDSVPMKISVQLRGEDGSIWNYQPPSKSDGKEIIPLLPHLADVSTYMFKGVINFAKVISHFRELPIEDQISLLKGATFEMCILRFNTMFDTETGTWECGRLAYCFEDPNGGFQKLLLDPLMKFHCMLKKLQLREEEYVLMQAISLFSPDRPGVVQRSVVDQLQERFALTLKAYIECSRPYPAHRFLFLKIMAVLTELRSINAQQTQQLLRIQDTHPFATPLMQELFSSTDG
Sequence of Nuclear receptor subfamily 1 group I member 2 (Homo sapiens) (O75469 whole entry, looked up): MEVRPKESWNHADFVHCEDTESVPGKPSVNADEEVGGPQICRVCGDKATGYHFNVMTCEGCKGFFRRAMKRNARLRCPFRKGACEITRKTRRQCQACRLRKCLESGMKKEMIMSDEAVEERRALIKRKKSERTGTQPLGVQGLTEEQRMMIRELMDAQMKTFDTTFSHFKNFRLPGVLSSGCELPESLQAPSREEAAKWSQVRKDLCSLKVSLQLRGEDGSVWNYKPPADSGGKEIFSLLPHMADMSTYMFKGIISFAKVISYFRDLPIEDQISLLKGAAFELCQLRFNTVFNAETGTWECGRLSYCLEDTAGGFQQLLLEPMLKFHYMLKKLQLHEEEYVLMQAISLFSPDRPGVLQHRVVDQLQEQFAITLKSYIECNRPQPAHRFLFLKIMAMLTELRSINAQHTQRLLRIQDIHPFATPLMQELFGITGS
Sequence of Cytochrome P450 2C19 (Homo sapiens) (P33261 whole entry, looked up): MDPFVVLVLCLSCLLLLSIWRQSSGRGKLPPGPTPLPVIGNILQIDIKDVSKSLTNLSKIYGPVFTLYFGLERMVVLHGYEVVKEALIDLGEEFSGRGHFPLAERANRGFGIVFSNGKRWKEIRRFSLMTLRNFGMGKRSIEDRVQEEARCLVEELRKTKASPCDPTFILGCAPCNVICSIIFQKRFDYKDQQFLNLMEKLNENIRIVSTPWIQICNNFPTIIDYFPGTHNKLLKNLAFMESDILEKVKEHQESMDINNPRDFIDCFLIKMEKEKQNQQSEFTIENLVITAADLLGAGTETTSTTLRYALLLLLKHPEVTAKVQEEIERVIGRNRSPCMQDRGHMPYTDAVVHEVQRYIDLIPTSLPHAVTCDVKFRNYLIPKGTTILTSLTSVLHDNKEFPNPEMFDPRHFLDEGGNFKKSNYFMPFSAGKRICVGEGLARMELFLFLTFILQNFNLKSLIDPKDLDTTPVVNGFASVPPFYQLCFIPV

CC(Oc1ccc(Cl)cc1Cl)C(=O)O (stereo not drawn)
Potency [1]: inactive
Potency [2]: inactive
Potency [3]: inactive
Potency [4]: inactive
Potency [5]: inactive
Potency [6]: inactive
Potency [7]: inactive
Potency [8]: 35.7 µM (active)
Potency [9]: 35.7 µM (active) and 71 µM (active)
Potency [10]: inactive
Potency [11]: inactive
Potency [12]: inactive

CCOP(OCC)OCC
Potency [1]: inactive
Potency [2]: inactive
Potency [3]: inactive and 28.3 µM (active)
Potency [4]: inactive
Potency [5]: inactive
Potency [6]: inactive
Potency [7]: 91 µM (active) and 35.6 µM (active)
Potency [8]: inactive
Potency [9]: inactive
Potency [10]: inactive
Potency [11]: inactive
Potency [12]: inactive

COC(=O)c1ccccc1C(=O)OC
Potency [1]: inactive
Potency [2]: inactive
Potency [3]: inactive
Potency [4]: inactive
Potency [6]: inactive
Potency [7]: inactive
Potency [8]: 71.4 µM (active)
Potency [9]: inactive
Potency [10]: 31.9 µM (active) and 25.2 µM (active)
Potency [11]: inactive
Potency [12]: inactive

CC1OC(C)OC(C)O1 (stereo not drawn)
Potency [1]: inactive
Potency [2]: inactive
max activation [13]: -1.58% (inactive) and 0.0541% (inactive)
outcome [14]: inactive
Potency [15]: inactive
Potency [3]: inactive
Potency [5]: inactive
Potency [6]: inactive
Potency [7]: inactive
Potency [8]: inactive
Potency [9]: inactive
Potency [11]: inactive
Potency [12]: inactive

CCCCCOC(=O)c1ccccc1C(=O)OCCCCC
Potency [1]: inactive
Potency [2]: inactive
Potency [3]: inactive
Potency [4]: inactive
Potency [6]: inactive
Potency [7]: inactive
Potency [8]: 11.2 µM (active) and 7.96 µM (active)
Potency [9]: 28.2 µM (active) and 7.96 µM (active)
Potency [10]: 17.8 µM (active) and 8.94 µM (active)
Potency [11]: inactive

Oc1ccccc1Cl
Potency [1]: inactive
Potency [2]: inactive
Potency [3]: inactive
Potency [4]: inactive
Potency [5]: inactive
Potency [6]: inactive
Potency [7]: inactive
Potency [8]: inactive
Potency [9]: inactive
Potency [11]: inactive
Potency [12]: inactive

CN(N=O)c1ccccc1
Potency [1]: inactive
Potency [2]: inactive
Potency [3]: inactive
Potency [4]: inactive
Potency [5]: inactive
Potency [6]: inactive
Potency [7]: inactive
Potency [8]: inactive
Potency [9]: inactive
Potency [10]: inactive
Potency [11]: inactive
Potency [12]: inactive

CCc1cccc(C)c1N(C(=O)CCl)C(C)COC (stereo not drawn)
Potency [1]: inactive
Potency [2]: 2.89 µM (active) and 3.06 µM (active)
Potency [3]: inactive
Potency [4]: inactive
Potency [5]: inactive
Potency [6]: inactive
Potency [7]: inactive
Potency [8]: 6.69 µM (active) and 6.33 µM (active)
Potency [9]: 29.9 µM (active) and 28.3 µM (active)
Potency [10]: 66.9 µM (active) and inactive
Potency [11]: inactive
Potency [12]: inactive

Clc1ccc(Cl)cc1
Potency [1]: 4.32 µM (active) and inactive
Potency [2]: 1.93 µM (active) and inactive
max activation [13]: -1.7% (inactive)
outcome [14]: inactive
Potency [15]: inactive
Potency [3]: inactive
Potency [4]: inactive
Potency [6]: inactive
Potency [7]: inactive
Potency [8]: inactive
Potency [9]: inactive
Potency [10]: inactive
Potency [11]: inactive
Potency [12]: inactive

BrCCBr
Potency [1]: inactive
Potency [2]: inactive
Potency [3]: inactive
Potency [4]: inactive
Potency [5]: inactive
Potency [6]: inactive
Potency [7]: 43.6 µM (active) and inactive
Potency [8]: 69.1 µM (active) and inactive
Potency [9]: inactive
Potency [10]: 30.9 µM (active) and inactive
Potency [11]: inactive
Potency [12]: inactive

Nc1ccc(Br)cc1
Potency [1]: inactive
Potency [2]: inactive
Potency [3]: inactive
Potency [4]: inactive
Potency [5]: inactive
Potency [6]: inactive
Potency [8]: 50.2 µM (active) and 39.9 µM (active)
Potency [9]: 35.5 µM (active) and 35.6 µM (active)
Potency [10]: 44.8 µM (active)
Potency [11]: inactive

CCCCN(CCCC)SN(C)C(=O)Oc1cccc2c1OC(C)(C)C2
Potency [1]: inactive
Potency [2]: 62.1 µM (active) and inactive
Potency [3]: 809 nM (active) and 159 nM (active)
Potency [4]: 57.3 nM (active) and 894 nM (active)
Potency [5]: 36.2 nM (active) and 564 nM (active)
Potency [6]: 573 nM (active) and 3.56 µM (active)
Potency [7]: 28.7 µM (active) and 35.6 µM (active)
Potency [8]: 36.2 µM (active) and 71 µM (active)
Potency [9]: 40.6 µM (active) and 31.7 µM (active)
Potency [10]: 36.2 µM (active) and 39.9 µM (active)
Potency [11]: inactive
Potency [12]: 14.4 µM (active) and 12.6 µM (active)

CC(C)(C)OOC(=O)c1ccccc1
Potency [1]: inactive
Potency [2]: inactive
Potency [3]: inactive
Potency [4]: inactive
Potency [5]: inactive
Potency [6]: inactive
Potency [7]: inactive
Potency [8]: inactive
Potency [9]: inactive
Potency [10]: inactive
Potency [11]: inactive
Potency [12]: inactive

Nc1ccc(Cc2ccc(N)cc2)cc1
Potency [1]: inactive
Potency [2]: 60.1 µM (active) and inactive
Potency [3]: inactive
Potency [4]: inactive
Potency [5]: inactive
Potency [6]: inactive
Potency [7]: inactive
Potency [8]: 35 µM (active) and inactive
Potency [9]: 31.2 µM (active) and inactive
Potency [10]: 39.3 µM (active) and 35.6 µM (active)
Potency [11]: inactive
Potency [12]: 6.99 µM (active) and 3.99 µM (active)

O=[N+]([O-])c1ccc([As](=O)(O)O)cc1
Potency [1]: inactive
Potency [2]: inactive
max activation [13]: -0.802% (inactive)
outcome [14]: inactive
Potency [15]: inactive
Potency [3]: inactive
Potency [6]: inactive
Potency [7]: inactive
Potency [8]: inactive
Potency [9]: inactive
Potency [10]: inactive
Potency [11]: inactive
Potency [12]: inactive
